From PubChem BioAssay AID1159580 (chemical genetic matrix, 2015)
In all, about 5,500 compounds went through this assay and about 2,000 (36%) were called active. Roughly 18% stayed inconclusive and do not appear here. Cut-off read from the data, not from the text of the source: active = normalized growth mostly below about 0.91 (no sharp cut-off); inconclusive = no clear call, values can overlap the other calls; inactive = mostly above about 0.92. The list shows a part of the results.

Assay: chemical genetic growth profiling, strain panel (AID 1159580);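 note: tested at 20 µM; growth read once vehicle control cultures reached saturation at 30 °C; 1 = growth at the plate median or of vehicle wells; lower values mean less growth of the strain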
Details: growth OD

Measured: normalized growth

Oc1cc(O)c2c(c1)O[C@H](c1ccc(O)c(O)c1)[C@@H](O)C2
inactive: S. cerevisiae deletion strains, locus YJR066W, strain TOR1, hits give low values 0.927 | S. cerevisiae deletion strains, locus YJR075W, strain HOC1, hits give low values 1 | S. cerevisiae deletion strains, locus YKL009W, strain mrt4, hits give low values 0.991 | S. cerevisiae deletion strains, locus YKL068W, hits give low values 0.977 | S. cerevisiae deletion strains, locus YKL085W, strain MDH1 (second series), hits give low values 0.981 | S. cerevisiae deletion strains, locus YKL085W, strain MDH1, hits give low values 0.981 | S. cerevisiae deletion strains, locus YKL160W, strain elf1, hits give low values 1.02 | S. cerevisiae deletion strains, locus YKR001C, strain vps1, hits give low values 1.03 | S. cerevisiae deletion strains, locus YKR026C, strain gcn3, hits give low values 0.973 | S. cerevisiae deletion strains, locus YKR091W, strain srl3, hits give low values 1.01 | S. cerevisiae deletion strains, locus YLL001W, strain dnm1, hits give low values 1.01 | S. cerevisiae deletion strains, locus YLL026W, hits give low values 1 | S. cerevisiae deletion strains, locus YLL041C, strain sdh2, hits give low values 1.01 | S. cerevisiae deletion strains, locus YLR027C, strain aat2, hits give low values 1.02 | S. cerevisiae deletion strains, locus YLR039C, strain RIC1, hits give low values 0.919 | S. cerevisiae deletion strains, locus YLR058C, strain SHM2, hits give low values 0.973 | S. cerevisiae deletion strains, locus YLR102C, strain apc9, hits give low values 0.985 | S. cerevisiae deletion strains, locus YLR113W, strain HOG1, hits give low values 0.987 | S. cerevisiae deletion strains, locus YLR221C, strain rsa3, hits give low values 1.02 | S. cerevisiae deletion strains, locus YLR258W, strain gsy2, hits give low values 1 | S. cerevisiae deletion strains, locus YLR262C, strain YPT6 (second series), hits give low values 1.02 | S. cerevisiae deletion strains, locus YLR262C, strain YPT6, hits give low values 0.945 | S. cerevisiae deletion strains, locus YLR268W, strain sec22, hits give low values 1.02 | S. cerevisiae deletion strains, locus YLR320W, strain mms22, hits give low values 1.01 | S. cerevisiae deletion strains, locus YLR330W, strain CHS5, hits give low values 1 | S. cerevisiae deletion strains, locus YLR342W, strain FKS1 (second series), hits give low values 1.02 | S. cerevisiae deletion strains, locus YLR342W, strain FKS1, hits give low values 1.01 | S. cerevisiae deletion strains, locus YLR357W, strain rsc2, hits give low values 0.987 | S. cerevisiae deletion strains, locus YLR370C, strain arc18, hits give low values 1.01 | S. cerevisiae deletion strains, locus YLR371W, strain rom2, hits give low values 1.01 | S. cerevisiae deletion strains, locus YLR384C, strain iki3, hits give low values 0.997 | S. cerevisiae deletion strains, locus YLR418C, strain cdc73, hits give low values 0.965 | S. cerevisiae deletion strains, locus YML016C, strain PPZ1, hits give low values 0.999 | S. cerevisiae deletion strains, locus YML032C, strain rad52, hits give low values 0.947 | S. cerevisiae deletion strains, locus YML120C, strain ndi1, hits give low values 1.01 | S. cerevisiae deletion strains, locus YML124C, strain tub3, hits give low values 0.985 | S. cerevisiae deletion strains, locus YMR058W, strain fet3, hits give low values 1.02 | S. cerevisiae deletion strains, locus YMR078C, strain ctf18, hits give low values 0.984 | S. cerevisiae deletion strains, locus YMR125W, strain sto1, hits give low values 1.01 | S. cerevisiae deletion strains, locus YMR129W, hits give low values 1.02 | S. cerevisiae deletion strains, locus YMR205C, strain PFK2, hits give low values 1 | S. cerevisiae deletion strains, locus YMR223W, strain ubp8, hits give low values 0.972 | S. cerevisiae deletion strains, locus YMR231W, strain pep5, hits give low values 1 | S. cerevisiae deletion strains, locus YMR263W, strain SAP30, hits give low values 0.993 | S. cerevisiae deletion strains, locus YMR307W, strain GAS1, hits give low values 1.01 | S. cerevisiae deletion strains, locus YNL067W, strain RPL9B, hits give low values 0.983 | S. cerevisiae deletion strains, locus YNL071W, strain lat1, hits give low values 1.02 | S. cerevisiae deletion strains, locus YNL128W, strain TEP1, hits give low values 0.97 | S. cerevisiae deletion strains, locus YNL183C, strain NPR1, hits give low values 0.95 | S. cerevisiae deletion strains, locus YNL209W, strain ssb2, hits give low values 1.01 | S. cerevisiae deletion strains, locus YNL233W, strain BNI4, hits give low values 0.993 | S. cerevisiae deletion strains, locus YNL248C, strain rpa49, hits give low values 1.03 | S. cerevisiae deletion strains, locus YNL250W, strain rad50, hits give low values 0.981 | S. cerevisiae deletion strains, locus YNL271C, strain bni1, hits give low values 0.988 | S. cerevisiae deletion strains, locus YNL298W, strain CLA4, hits give low values 0.969 | S. cerevisiae deletion strains, locus YNL307C, strain MCK1, hits give low values 0.989 | S. cerevisiae deletion strains, locus YNL322C, strain KRE1 (second series), hits give low values 1.01 | S. cerevisiae deletion strains, locus YNL322C, strain KRE1, hits give low values 0.99 | S. cerevisiae deletion strains, locus YNR049C, strain mso1, hits give low values 1 | S. cerevisiae deletion strains, locus YNR052C, strain pop2, hits give low values 0.995 | S. cerevisiae deletion strains, locus YOL012C, strain htz1 1.07 | S. cerevisiae deletion strains, locus YOL147C, strain pex11, hits give low values 0.979 | S. cerevisiae deletion strains, locus YOR001W, strain rrp6, hits give low values 1.02 | S. cerevisiae deletion strains, locus YOR061W, strain CKA2, hits give low values 0.97 | S. cerevisiae deletion strains, locus YOR069W, strain VPS5, hits give low values 0.994 | S. cerevisiae deletion strains, locus YOR070C, strain gyp1, hits give low values 0.996 | S. cerevisiae deletion strains, locus YOR080W, strain dia2, hits give low values 1 | S. cerevisiae deletion strains, locus YOR083W, strain WHI5, hits give low values 1.02 | S. cerevisiae deletion strains, locus YOR106W, strain vam3, hits give low values 1.03 | S. cerevisiae deletion strains, locus YOR136W, strain idh2, hits give low values 1 | S. cerevisiae deletion strains, locus YOR144C, strain elg1, hits give low values 0.983 | S. cerevisiae deletion strains, locus YOR184W, strain ser1, hits give low values 0.995 | S. cerevisiae deletion strains, locus YOR231W, strain MKK1, hits give low values 0.987 | S. cerevisiae deletion strains, locus YOR265W, strain rbl2, hits give low values 1 | S. cerevisiae deletion strains, locus YOR270C, strain vph1, hits give low values 1.07 | S. cerevisiae deletion strains, locus YOR290C, strain snf2, hits give low values 0.971 | S. cerevisiae deletion strains, locus YOR316C, strain cot1, hits give low values 0.979 | S. cerevisiae deletion strains, locus YPL051W, strain arl3, hits give low values 1.02 | S. cerevisiae deletion strains, locus YPL078C, strain atp4, hits give low values 1.01 | S. cerevisiae deletion strains, locus YPL106C, strain sse1, hits give low values 1 | S. cerevisiae deletion strains, locus YPL240C, strain hsp82, hits give low values 1 | S. cerevisiae deletion strains, locus YPL256C, strain CLN2, hits give low values 0.984 | S. cerevisiae deletion strains, locus YPR119W, strain clb2, hits give low values 0.983 | S. cerevisiae deletion strains, locus YPR141C, strain kar3, hits give low values 0.972 | S. cerevisiae deletion strains, locus YPR163C, strain tif3, hits give low values 0.992 | S. cerevisiae deletion strains, locus YPR167C, strain met16, hits give low values 0.975 | S. cerevisiae deletion strains, strain wtn01, hits give low values 1.05 | S. cerevisiae strains, strain wild type, hits give low values 0.985
